{"source": "PubChem BioAssay AID686978", "about": "(National Center for Advancing Translational Sciences (NCATS), 2013)", "note": "Screen size: about 420,000 compounds; about 64,000 (15%) were called active. Roughly 27% stayed inconclusive and do not appear here. Calls follow the shape of the dose curve; as a rule, active = well fitted inhibition curve with a large enough effect; inconclusive = small, poorly fitted or top-dose-only effect; inactive = flat fitted curve, though single readings scatter. These entries were drawn from the full list. Where a call stands in place of a potency, no number is given."}
{"test": "qHTS for Inhibitors of human tyrosyl-DNA phosphodiesterase 1 (TDP1): qHTS in cells in absence of CPT; also: nearly all actives have a fitted effect of over 55% in size; also: potency is read from the fitted curve at half-maximal effect", "conditions": "DT40 Tdp1-/- hTDP1 cells, no CPT, ATP luminescence, 48 h; activity change, negative = growth inhibition: at 46.2 µM (top of the series)", "method_in_brief": "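Cells were dispensed at 400 per well, compounds added by pin tool, plates incubated ≥48 hr at 37 °C, then CellTiter-Glo added for 30 min at room temperature before luminescence reading. Line: DT40 Tdp1-/- complemented with hTDP1; camptothecin omitted.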"}
{"compound": "CC(C)[C@@H]1NC(=O)c2cc([N+](=O)[O-])cc(I)c2NCCC[C@@H](C(=O)NC(CC(=O)O)C(N)=O)NC(=O)[C@H](CO)NC1=O", "note": "(some centres undefined)", "Potency": "inactive"}
{"compound": "Cc1ccc(N2C(=O)C3C4C=CC(CC4)C3C2=O)cc1Br", "note": "(centres undefined)", "Potency": "inactive"}
{"compound": "NNC(=O)c1nnn(-c2nonc2N)c1CN1CCCC1", "Potency": "inactive"}
{"compound": "COc1ccc(-n2ncc3c2CC(C)(C)CC3NC(=O)CCc2c(C)nn(C)c2C)cc1", "note": "(centres undefined)", "Potency": "inactive"}
{"compound": "CC(=O)NN1C(=O)c2ccccc2NC1c1ccccc1", "note": "(centres undefined)", "Potency": "inactive"}
{"compound": "CCCNCc1cc(OCC)c(OCC(=O)Nc2ccccc2)cc1Br", "Potency": "inactive"}
{"compound": "CC(C)C[C@H]1CNC(=O)C(=O)N1C[C@@H]1CCCN1C[C@H](Cc1ccccc1)N1C[C@H](CC(C)C)N(CC2CCCCCC2)C(=O)C1=O", "Potency": "inactive"}
{"compound": "COc1ccc2[nH]cc(CCNc3cc(-c4ccccc4CN(C)C)ncn3)c2c1", "Potency": "inactive"}
{"compound": "Cc1nnc(SCC(=O)Nc2ccc(S(=O)(=O)Nc3ccc(Cl)nn3)cc2)s1", "Potency": "inactive"}
{"compound": "CN(C)/C=C(\\C#N)C(=O)c1cccnc1Oc1ccc(F)cc1F", "Potency": "inactive"}
{"compound": "CNC[C@H]1Oc2c(NC(=O)C3CCCCC3)cccc2C(=O)N([C@H](C)CO)C[C@@H]1C", "Potency": "inactive"}
{"compound": "Cc1ccc(NC(=O)OCCNC(=O)c2ccncc2)cc1", "Potency": "inactive"}
{"compound": "O=C(c1ccc(N2CCOCC2)c([N+](=O)[O-])c1)N1CCN(S(=O)(=O)c2cccs2)CC1", "Potency": "16.4 µM (active)"}
{"compound": "CCCN(CCC)C(=O)C1CCCN(c2ncnc3c2nc2n3CCCCC2)C1", "note": "(centres undefined)", "Potency": "20.6 µM (active)"}
{"compound": "N#Cc1ccc(C(=O)OCC(=O)NC(=O)NC2CCCCC2)cc1", "Potency": "inactive"}
{"compound": "CC(C)(C)NCC(O)COc1cccc2[nH]c(=O)[nH]c12", "note": "(centres undefined)", "Potency": "inactive"}
{"compound": "CC(NC(=O)COC(=O)c1cc(=O)[nH]c2ccccc12)c1ccccc1", "note": "(centres undefined)", "Potency": "inactive"}
{"compound": "CCN(CC)S(=O)(=O)c1ccc(N2CCOCC2)c(C(=O)O)c1", "Potency": "inactive"}
{"compound": "CCNS(=O)(=O)c1ccc(NC(=O)CSc2nc(-c3ccco3)cc(C(F)(F)F)n2)cc1", "Potency": "7.31 µM (active)"}
{"compound": "CC1(C(=O)NS(=O)(=O)c2ccccc2)CCN1C(=O)c1ccccc1", "note": "(centres undefined)", "Potency": "inactive"}
{"compound": "COc1cccc(NC(=O)N2CCN(C(=O)c3nsc4ccccc34)CC2)c1", "Potency": "inactive"}
{"compound": "CN(Cc1ccccc1)c1ccc(/C=C/c2ccnc3ccccc23)cc1", "Potency": "12.6 µM (active)"}
{"compound": "COc1ccc(CCNS(=O)(=O)c2cccc([N+](=O)[O-])c2)cc1", "Potency": "inactive"}
{"compound": "CC(C)=C1SC(N2CCN(c3cccc(C)c3)CC2)=NC1=O", "Potency": "20.6 µM (active)"}
{"compound": "CC(=O)NS(=O)(=O)c1ccc(NC(=O)C2C3C=CC(C3)C2C(=O)O)cc1", "note": "(centres undefined)", "Potency": "inactive"}
{"compound": "COc1ccc(N2CCN(C(=O)CSCc3nc(-c4ccccc4Cl)oc3C)CC2)cc1", "Potency": "16.4 µM (active)"}
{"compound": "COC(=O)c1cc(OC)c(OC)cc1NC(=O)C1CCCO1", "note": "(centres undefined)", "Potency": "inactive"}
{"compound": "CC(=O)NCC(O)c1ccc([N+](=O)[O-])cc1", "note": "(centres undefined)", "Potency": "inactive"}
{"compound": "COc1ccc(OCC(=O)NNC(=O)c2cccc(C)c2)cc1", "Potency": "inactive"}
{"compound": "C[C@H]1CN([C@@H](C)CO)C(=O)CCCn2cc(nn2)CO[C@@H]1CN(C)S(=O)(=O)c1cccc(C#N)c1", "Potency": "inactive"}
{"compound": "Cc1cc(C(=O)OC(C)C(=O)Nc2cccc(S(=O)(=O)N3CCOCC3)c2)c(C)o1", "note": "(centres undefined)", "Potency": "inactive"}
{"compound": "COc1ccc([C@H]2CC(=O)C=C(c3ccc(OC(F)(F)F)cc3)C2)cc1OC", "Potency": "16.4 µM (active)"}
{"compound": "COc1ccc(C(=O)NC(C)c2nccs2)cc1OC1CCN(C(C)C)CC1", "note": "(centres undefined)", "Potency": "inactive"}
{"compound": "Cc1cccc(N=C2NC(=O)/C(=C/c3cn(C)c4ccccc34)S2)c1", "Potency": "16.4 µM (active)"}
{"compound": "CSCC(=O)N1CCCC(C(=O)c2cc(F)ccc2F)C1", "note": "(centres undefined)", "Potency": "inactive"}
{"compound": "O=C(Cn1nnc(-c2ccccc2)n1)NCc1ccccc1", "Potency": "inactive"}
{"compound": "COc1cc(OC)cc(C(=O)Nc2ccc3nc(Nc4cccc(C(F)(F)F)c4)cc(C)c3c2)c1", "Potency": "5.8 µM (active)"}
{"compound": "CC1CCCN(Cc2c(O)ccc3c(=O)c(Oc4ccc(C(C)(C)C)cc4)c(C(F)(F)F)oc23)C1", "note": "(centres undefined)", "Potency": "inactive"}
{"compound": "CCCCn1c(=O)c(C(C)=O)c(O)c2ccccc21", "Potency": "inactive"}
{"compound": "O=C(NN1C(=O)C2C(C1=O)C1C=CC2C12CC2)c1ccccc1Cl", "note": "(centres undefined)", "Potency": "inactive"}
{"compound": "Fc1cccc(/C=N\\N=C/c2cccc(F)c2)c1", "Potency": "inactive"}
{"compound": "COC(=O)[C@@H]1CCCN1C(=O)c1cc(COc2cccc3cccnc23)on1", "Potency": "inactive"}
{"compound": "FC(F)Oc1ccccc1NC(=S)Nc1cccc(Cl)c1Cl", "Potency": "inactive"}
{"compound": "CCc1nc(NCCO)c(C#N)c2c1CCCC2", "Potency": "inactive"}
{"compound": "S=c1[nH]nc(-c2ccco2)n1/N=C/c1ccc(Br)s1", "Potency": "inactive"}
{"compound": "Cc1nn(Cc2ccccc2)c(C)c1C(=O)NCCCN1CCCC1=O", "Potency": "inactive"}
{"compound": "CC(=O)c1sc(NC(=O)c2cccc3ccccc23)nc1C", "Potency": "inactive"}
{"compound": "CCOC(=O)N1CCN(C(=O)C2CCN(S(C)(=O)=O)CC2)CC1", "Potency": "inactive"}
{"compound": "COC(=O)COc1ccc2oc(=O)cc(C)c2c1", "Potency": "inactive"}
{"compound": "Cc1ccc(C(=O)Nc2ccc(OCc3cc(=O)n4c(C)csc4n3)cc2)cc1", "Potency": "inactive"}
{"compound": "O=[N+]([O-])c1ccccc1SNc1ccccn1", "Potency": "16.4 µM (active)"}
{"compound": "O=C(O)COc1ccc(/C=N/O)cc1Br", "Potency": "inactive"}
{"compound": "CC1Cc2ccccc2N1S(=O)(=O)c1c(N)n(C)c(=O)n(C)c1=O", "note": "(centres undefined)", "Potency": "inactive"}
{"compound": "CN(CC#CCC(c1ccccc1)c1ccccc1)C(C)(C)C", "Potency": "17.8 µM (active)"}
{"compound": "Cc1nc(CNS(=O)(=O)c2cccnc2)cs1", "Potency": "inactive"}
{"compound": "COC(=O)COc1ccc2c(=O)c(Oc3ccccc3Br)coc2c1", "Potency": "inactive"}
{"compound": "CCc1ccccc1N(C)C(=O)C1CCCN(c2ncnc3onc(-c4ccc(F)cc4)c23)C1", "note": "(centres undefined)", "Potency": "11.6 µM (active)"}
{"compound": "CCOC(=O)C1=C(c2ccccc2)NC(=O)NC1c1cc(OC)c(OC)cc1OC", "note": "(centres undefined)", "Potency": "inactive"}
{"compound": "Cc1cccc(C)c1N1C(=O)CN(Cc2ccccc2)C1=S", "Potency": "inactive"}
{"compound": "Cc1c(CCC(=O)N[C@@H](CC(C)C)C(=O)O)c(=O)oc2c(C)c3oc4c(c3cc12)CCCC4", "Potency": "inactive"}
{"compound": "COc1ccc(C(=O)Nc2nncs2)c(OC)c1", "Potency": "inactive"}
{"compound": "Cc1cccc(N2CC(C)Cn3c2nc2c3c(=O)n(CC(=O)OCc3ccccc3)c(=O)n2C)c1", "note": "(centres undefined)", "Potency": "13 µM (active)"}
{"compound": "CC(C)[C@@H](C(=O)O)N(Cc1cccc(CN([C@H](C(=O)O)C(C)C)S(C)(=O)=O)c1)S(C)(=O)=O", "Potency": "inactive"}
{"compound": "O=C(COC(=O)Cc1ccc(Br)cc1)Nc1c(F)c(F)c(F)c(F)c1F", "Potency": "inactive"}
